Assay [1] is described as follows: Nuclear factor erythroid 2-related factor 2/antioxidant responsive element (Nrf2/ARE) small molecule agonists: qHTS cell viability counter screen in human keratinocytes (AID 1919968; active = well fitted curve in the direction sought with a large enough effect in the repeat runs; an effect the other way counts as inactive or inconclusive; note: nearly all actives have a fitted effect of over 55% in size; note: potency is the fitted concentration of half-maximal effect). In outline:
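Seed 1,500 KeratinoSens cells per well, then incubate 5 h at 37 C/5% CO2. Add compounds in DMSO and incubate 23 h. Add CellTiter-Fluor, wait 1 h and read fluorescence.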
A general note: In qHTS, concentration-response curves come from the screen itself.

The nature of assay [2]: Nuclear factor erythroid 2-related factor 2/antioxidant responsive element (Nrf2/ARE) small molecule agonists: luciferase reporter gene qHTS assay in human keratinocytes (AID 1919969). Note: nearly all actives have a fitted effect of over 35% in size. Note: potency is the fitted concentration of half-maximal effect.
The target of assay [3] is Gonadotropin-releasing hormone receptor (Homo sapiens) (UniProt P30968). The experiment in a line: Human gonadotropin-releasing hormone receptor (GnRHR) small molecule agonists, calcium flux assay in GnRHR-HEK293 cells (AID 1920063). Note: nearly all actives have a fitted effect of over 35% in size. In outline:
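Cells: HEK293 stably expressing human GnRHR. Steps: overnight (18 h) culture, 1 h calcium dye loading at 37 C, compound addition, kinetic fluorescence read at 480/540 nm. Each compound tested at 15 concentrations in triplicate.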
For orientation: Calcium flux is commonly read through the fluorescence of an indicator in the cells.

Assay [4] can be described thus: p53 small molecule agonists, cell-based qHTS assay with human liver microsomes (AID 1963577). In outline: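 Compounds act here after metabolic activation: human liver microsomes and NADPH, both at 0.5 mg/mL final, were co-added to p53RE-bla cells. Incubation ran 16 h at 37 C, followed by LiveBLAzer detection.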
Assay [5] is described as follows: p53 small molecule agonists, cell-based qHTS assay with rat liver microsomes (AID 1963578). The procedure, abridged: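 Read-out is beta-lactamase reporter fluorescence (LiveBLAzer, 2 h, room temperature, dark) in p53RE-bla cells treated 16 h at 37 C with compound, rat liver microsomes and NADPH, both 0.5 mg/mL final.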
Assay [6] is described as follows: p53 small molecule agonists, cell-based qHTS assay with human liver microsomes: qHTS cell viability counter screen (AID 1963579). Note: nearly all actives have a fitted effect of over 45% in size. The procedure, abridged: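 Cells carrying the p53 response-element beta-lactamase reporter are treated for 16 h at 37 C with test compounds in the presence of human liver microsomes and NADPH (both 0.5 mg/mL final); ATP-based CellTiter-Glo luminescence then reports viability.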

Assay [7] can be described thus: p53 small molecule agonists, cell-based qHTS assay with rat liver microsomes: qHTS cell viability counter screen (AID 1963580). Note: nearly all actives have a fitted effect of over 45% in size. Note: potency is the fitted concentration of half-maximal effect. In outline: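 p53RE-bla HCT-116 cells (4,000/well) rested 5 h at 37 C, then given Tox21 compounds in DMSO with rat liver microsomes (0.5 mg/mL final) plus NADPH (0.5 mg/mL final) for 16 h at 37 C. Viability read by CellTiter-Glo luminescence after 30 min at room temperature.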

A short description of assay [8]: p53 small molecule agonists, cell-based qHTS assay: qHTS cell viability counter screen (AID 1963581). Note: nearly all actives have a fitted effect of over 45% in size. The procedure, abridged:
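Cells: HCT-116 with p53 response element-driven beta-lactamase. Treatment: 16 h, 37 C, compounds in DMSO. Read: CellTiter-Glo luminescence after 30 min RT.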

Assay [9] has as its target 5-hydroxytryptamine receptor 2A (Homo sapiens) (UniProt P28223). The experiment in a line: 5-hydroxytryptamine receptor 2A (HTR2A) small molecule antagonists, cell-based qHTS assay (AID 1963586). Note: nearly all actives have a fitted effect of over 45% in size. The procedure, abridged:
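Antagonist-mode intracellular calcium assay: DOI (4 nM) added after 5 min compound pre-incubation at room temperature to dye-loaded HTR2A-CHO cells. Fluorescence followed for 3 min, sampled every second.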

Assay [10] shares this target. The experiment in a line: 5-hydroxytryptamine receptor 2A (HTR2A) small molecule agonists, cell-based qHTS assay (AID 1963587). Note: nearly all actives have a fitted effect of over 30% in size. In outline:
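HTR2A-CHO cells, plated 18 h at 37 C/5% CO2, dye-loaded 1 h at 37 C; compounds in DMSO added by pin tool (agonist mode). Intracellular calcium flux read as kinetic fluorescence on FDSS over 2 min at 1 s intervals.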

Assay [11] addresses Muscarinic acetylcholine receptor M1 (Homo sapiens) (UniProt P11229). The experiment in a line: Cholinergic receptor muscarinic 1 (CHRM1) small molecule antagonists, cell-based qHTS assay (AID 1963588). Note: nearly all actives have a fitted effect of over 40% in size. The procedure, abridged:
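CHRM1-CHO calcium-flux assay, antagonist mode. Cells were seeded 18 h, dye-loaded 1 h at 37 C and given compound for 5 min at RT, then acetylcholine was added at 50nM. FDSS fluorescence was read 3 min; 15 concentrations, three runs.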

The target is the same in assay [12]. Kind of assay: Cholinergic receptor muscarinic 1 (CHRM1) small molecule agonists, cell-based qHTS assay (AID 1963589). Note: nearly all actives have a fitted effect of over 35% in size. In outline:
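Agonist-mode qHTS in CHO cells stably carrying human muscarinic M1. Intracellular calcium is tracked by fluorescence every second after compound transfer; each compound runs at 15 concentrations in three independent runs.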

A short description of assay [13]: cAMP Responsive Elements (CRE) small molecule antagonists, cell-based qHTS assay (AID 1963591; active = well fitted inhibition curve with a large enough effect in the signal ratio in the repeat runs, not every such curve was filed as active; the % refers to the signal ratio). In outline: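 Antagonist mode: test compounds are co-incubated with the adenylyl cyclase activator NKH477 (0.25 uM final) on CRE-bla HEK293T cells for 3 h at 37 °C, followed by LiveBLAzer substrate loading.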
The target of assay [14] is Beta-2 adrenergic receptor (Homo sapiens) (UniProt P07550). The experiment in a line: Adrenergic beta2 receptor (ADRB2) small molecule antagonists, cell-based qHTS assay (AID 1963592). Note: series mostly up to about 92 µM; nearly all actives have a fitted effect of over 50% in size. In outline:
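Cells (CHO, stable ADRB2 overexpression) incubated 18-20hr at 37C; compounds added from DMSO; agonist mix (1nM isoproterenol, 100uM IBMX, 25uM Ro-20-1724) added; 0.5hr RT; d2-cAMP and anti-cAMP-cryptate added; 1hr RT; 665/615 nm read.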

The target is the same in assay [15]. Kind of assay: Adrenergic beta2 receptor (ADRB2) small molecule agonists, cell-based qHTS assay (AID 1963593).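 Note: CHO cells stably overexpressing human ADRB2.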 In outline:
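CHO cells stably over-expressing ADRB2 were plated overnight at 37C, then dosed with compounds plus a stimulation mix containing 100uM IBMX and 25uM Ro-20-1724 for 0.5hr at room temperature. cAMP was measured by HTRF competition, 1hr.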

Assay [16] concerns the target D(2) dopamine receptor (Homo sapiens) (UniProt P14416). The experiment in a line: Dopamine D2 receptor (DRD2) small molecule agonists, cell-based qHTS assay (AID 1963594). Note: nearly all actives have a fitted effect of over 35% in size. The procedure, abridged:
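HEK293 cells stably expressing DRD2 were cultured 24 h at 37 C, then given Ro20-1724 (0.1 mM final) and compounds for 10 min at room temperature. NKH477 (200nM) was then added for 30 min. cAMP was read by HTRF.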

Assay [17] shares this target. The experiment in a line: Dopamine D2 receptor (DRD2) small molecule antagonists, cell-based qHTS assay (AID 1963595; active = well fitted inhibition curve with a large enough effect in the signal ratio in the repeat runs, with a control signal flat; the % refers to the signal ratio). In outline:
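HTRF cAMP read-out at 665 and 620 nm emission (340 nm excitation). Antagonist mode: compounds were tested against 12 nM quinpirole in DRD2-HEK293 cells, with 200 nM NKH477 raising cAMP and 0.1 mM Ro20-1724 blocking its breakdown.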

Assay [18] can be described thus: p53 small molecule agonists, cell-based qHTS assay (AID 1963582; active = well fitted activation curve with a large enough effect in the signal ratio in the repeat runs, not every such curve was filed as active; the % refers to the signal ratio). In outline:
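Quantitative HTS in p53RE-bla cells: after a 5 h settling period, compounds delivered in DMSO were left on cells for 16 h at 37 C, and reporter induction was measured as fluorescence following 2 h substrate loading.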

Assay [19] is described as follows: cAMP Responsive Elements (CRE) small molecule agonists, cell-based qHTS assay (AID 1963590). In outline:
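Agonist mode qHTS in CRE-bla HEK 293T cells: compounds dosed from DMSO for 3 h at 37 C/5% CO2, followed by LiveBLAzer B/G FRET substrate for 2 h at room temperature.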

In assay [20] the target is KiSS-1 receptor (Homo sapiens) (UniProt Q969F8). The experiment in a line: Human kisspeptin (KISS1R) small molecule agonists, calcium flux assay in KISS1R-HEK293 cells (AID 1920064; active = well fitted curve in the direction sought with a large enough effect in the repeat runs; an effect the other way counts as inactive or inconclusive). In outline: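 Cells plated and incubated 18 h; dye added, 1 h at 37 C; compounds in DMSO pinned in; signal read at 480/540 nm every second for 3 min. Each compound tested at 15 concentrations in triplicate.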

Where “and” joins values, the source holds several entries; their conditions need not be identical. Equal entries are not always repeated. Inconclusive results are not listed. Some compounds were tested as several samples or in several runs, with calls that do not always agree. Calls of active or inactive are those of the source. Unless noted, calls come from the whole dose curve.

Sequence of D(2) dopamine receptor (Homo sapiens) (P14416 whole entry, looked up): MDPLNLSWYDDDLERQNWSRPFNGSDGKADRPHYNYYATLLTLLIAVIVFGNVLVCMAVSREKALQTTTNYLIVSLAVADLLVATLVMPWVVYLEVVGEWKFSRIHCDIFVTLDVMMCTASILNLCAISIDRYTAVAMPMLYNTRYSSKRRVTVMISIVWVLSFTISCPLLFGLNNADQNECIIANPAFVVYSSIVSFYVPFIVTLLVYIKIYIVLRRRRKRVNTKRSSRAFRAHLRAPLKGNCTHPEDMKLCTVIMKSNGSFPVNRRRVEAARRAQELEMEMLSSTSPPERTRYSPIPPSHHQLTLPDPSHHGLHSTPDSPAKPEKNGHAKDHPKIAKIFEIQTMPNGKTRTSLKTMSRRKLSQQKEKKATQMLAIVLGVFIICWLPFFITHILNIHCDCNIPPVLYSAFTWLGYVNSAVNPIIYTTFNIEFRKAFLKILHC
Sequence of 5-hydroxytryptamine receptor 2A (Homo sapiens) (P28223 whole entry, looked up): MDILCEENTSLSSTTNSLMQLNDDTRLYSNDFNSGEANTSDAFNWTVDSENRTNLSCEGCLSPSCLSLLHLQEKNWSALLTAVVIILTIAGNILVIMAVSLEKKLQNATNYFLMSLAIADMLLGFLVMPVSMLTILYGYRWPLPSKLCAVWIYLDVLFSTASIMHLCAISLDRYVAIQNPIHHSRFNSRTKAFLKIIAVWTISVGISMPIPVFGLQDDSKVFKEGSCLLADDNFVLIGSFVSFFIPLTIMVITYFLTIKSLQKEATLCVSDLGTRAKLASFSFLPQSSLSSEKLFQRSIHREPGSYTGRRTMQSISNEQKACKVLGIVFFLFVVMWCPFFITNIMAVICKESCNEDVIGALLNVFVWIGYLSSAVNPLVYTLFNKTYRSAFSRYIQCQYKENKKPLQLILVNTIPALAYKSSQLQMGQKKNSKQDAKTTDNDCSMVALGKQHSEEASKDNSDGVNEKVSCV
Sequence of KiSS-1 receptor (Homo sapiens) (Q969F8 whole entry, looked up): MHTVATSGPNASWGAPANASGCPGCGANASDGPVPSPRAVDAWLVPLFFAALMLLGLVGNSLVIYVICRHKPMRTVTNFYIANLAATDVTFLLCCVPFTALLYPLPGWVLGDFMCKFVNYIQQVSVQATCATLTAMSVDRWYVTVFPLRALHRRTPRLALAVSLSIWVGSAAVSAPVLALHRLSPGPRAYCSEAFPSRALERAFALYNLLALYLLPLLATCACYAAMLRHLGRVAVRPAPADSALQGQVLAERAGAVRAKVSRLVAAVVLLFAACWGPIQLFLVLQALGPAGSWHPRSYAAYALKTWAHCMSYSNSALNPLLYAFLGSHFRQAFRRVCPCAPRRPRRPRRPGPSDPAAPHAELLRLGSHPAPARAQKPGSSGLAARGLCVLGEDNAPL
Sequence of Beta-2 adrenergic receptor (Homo sapiens) (P07550 whole entry, looked up): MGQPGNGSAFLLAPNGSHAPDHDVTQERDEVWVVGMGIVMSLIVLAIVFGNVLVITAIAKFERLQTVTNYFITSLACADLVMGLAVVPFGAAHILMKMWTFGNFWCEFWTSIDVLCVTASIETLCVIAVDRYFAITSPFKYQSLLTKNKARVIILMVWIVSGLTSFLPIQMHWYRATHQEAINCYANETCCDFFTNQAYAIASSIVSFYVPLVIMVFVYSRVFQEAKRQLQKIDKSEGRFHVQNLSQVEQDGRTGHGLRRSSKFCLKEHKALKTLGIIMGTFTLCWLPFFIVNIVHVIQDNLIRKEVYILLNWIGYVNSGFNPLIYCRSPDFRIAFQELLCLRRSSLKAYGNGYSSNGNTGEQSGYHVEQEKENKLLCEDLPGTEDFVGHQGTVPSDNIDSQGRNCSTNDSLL
Sequence of Gonadotropin-releasing hormone receptor (Homo sapiens) (P30968 whole entry, looked up): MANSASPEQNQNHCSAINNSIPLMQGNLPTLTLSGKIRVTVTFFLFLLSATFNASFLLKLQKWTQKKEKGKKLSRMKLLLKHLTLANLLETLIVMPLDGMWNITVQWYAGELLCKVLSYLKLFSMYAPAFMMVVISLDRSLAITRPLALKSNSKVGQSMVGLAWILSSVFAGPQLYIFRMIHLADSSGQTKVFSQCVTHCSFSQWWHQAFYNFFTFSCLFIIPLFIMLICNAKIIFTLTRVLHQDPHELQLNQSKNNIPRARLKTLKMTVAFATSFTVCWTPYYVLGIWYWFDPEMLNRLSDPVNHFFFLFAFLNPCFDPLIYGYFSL
Sequence of Muscarinic acetylcholine receptor M1 (Homo sapiens) (P11229 whole entry, looked up): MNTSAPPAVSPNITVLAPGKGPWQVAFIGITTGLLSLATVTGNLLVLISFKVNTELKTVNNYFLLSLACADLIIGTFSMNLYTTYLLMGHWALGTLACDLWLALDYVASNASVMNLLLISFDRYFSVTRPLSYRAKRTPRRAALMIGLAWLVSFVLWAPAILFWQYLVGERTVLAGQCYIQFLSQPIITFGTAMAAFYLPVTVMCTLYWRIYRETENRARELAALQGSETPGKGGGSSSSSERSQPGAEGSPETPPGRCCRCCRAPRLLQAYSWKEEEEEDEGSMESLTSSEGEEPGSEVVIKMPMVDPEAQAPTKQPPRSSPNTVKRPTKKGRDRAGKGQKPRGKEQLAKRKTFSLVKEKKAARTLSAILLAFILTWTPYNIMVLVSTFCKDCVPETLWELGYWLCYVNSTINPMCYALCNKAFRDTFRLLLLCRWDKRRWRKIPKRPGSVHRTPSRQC

For the compound `Cl/C=C\C[N+]12CN3CN(CN(C3)C1)C2`, the Potency result in [1], in [3], in assay [4], in assay [5], in assay [6] and in [7] was “inactive” throughout. Besides, the Potency result in assay [8], in [9], in assay [10], in assay [11], in assay [12] and in assay [13] was “inactive” each time. In addition, the Potency result in assay [14], in assay [15], in assay [16] and in assay [17] was “inactive” throughout. The Potency in [2] was 68.6 µM (active).

In the case of `CC1CCC(=O)O1` (stereo unspecified), the Potency result in [1], in assay [2], in assay [3], in assay [4], in assay [5] and in assay [6] was “inactive” each time. For the same compound, the Potency entry in assay [7], in assay [8], in [18], in assay [9], in assay [10] and in assay [11] was “inactive” in each case. For the same compound, the Potency result in [12], in [19], in assay [13], in assay [14], in [16] and in [17] was “inactive” each time.

As to `CN1CSC(=S)N(C)C1`, the Potency in [1] is 2.72 µM (active); in [2], 1.21 µM (active) and 2.43 µM (active); in [7], 20.3 µM (active). The Potency result in [3], in assay [4], in [5], in assay [6], in [8] and in assay [18] was “inactive” in each case. Also, the Potency entry in assay [9], in assay [10], in [11], in assay [12], in assay [19] and in assay [14] was “inactive” each time. Besides, the Potency entry in assay [16] and in assay [17] was “inactive” throughout.

Turning to `Oc1ccccc1-c1ccccc1`, the Potency result in assay [1], in assay [3], in assay [4], in assay [5], in assay [6] and in assay [7] was “inactive” in each case. Further, the Potency entry in assay [8], in [18], in assay [9], in assay [10], in assay [11] and in assay [19] was “inactive” throughout. In addition, the Potency result in assay [13], in [14], in [15], in [16] and in assay [17] was “inactive” in each case. Moreover, the Potency in [2] is 62.6 µM (active) and inactive.

On to `CC(O)CN(CC(C)O)CC(C)O` (stereo unspecified), for which the Potency result in [1], in [2], in assay [3], in assay [4], in [5] and in assay [6] was “inactive” throughout. For the same compound, the Potency entry in [7], in assay [8], in assay [18], in assay [9], in [10] and in [11] was “inactive” in each case. Also, the Potency entry in [12], in assay [19], in [13], in assay [14], in assay [15] and in assay [16] was “inactive” throughout. The Potency entry in [17] was “inactive”.

`CC(=O)/C=C/c1ccccc1`: the Potency result in [1], in assay [3], in assay [20], in assay [6], in assay [7] and in [8] was “inactive” each time. For the same compound, the Potency entry in assay [9], in assay [10], in assay [11], in assay [12], in [19] and in assay [13] was “inactive” in each case. Moreover, the Potency result in assay [14], in assay [15], in [16] and in assay [17] was “inactive” in each case. In addition, the Potency in assay [2] is 60 µM (active) and inactive.
